PubChem BioAssay AID1963316 (National Center for Advancing Translational Sciences (NCATS), 2024)
Inconclusive results are not listed. Active and inactive are the calls of the source. The call rests on the fitted dose curve.

target: Tyrosine-protein kinase ABL1 (Homo sapiens) (UniProt P00519); assay: ABL1 kinase (ABL1-N-HiBiT) SDR gain of signal screen - plus ATP; conditions: purified ABL1-N-HiBiT enzyme, HiBiT luminescence with 50 uM ATP, 30 min; series mostly up to 57.5 µM; signal gain, positive = increase: at the top concentration
Sequence (P00519 whole entry, looked up): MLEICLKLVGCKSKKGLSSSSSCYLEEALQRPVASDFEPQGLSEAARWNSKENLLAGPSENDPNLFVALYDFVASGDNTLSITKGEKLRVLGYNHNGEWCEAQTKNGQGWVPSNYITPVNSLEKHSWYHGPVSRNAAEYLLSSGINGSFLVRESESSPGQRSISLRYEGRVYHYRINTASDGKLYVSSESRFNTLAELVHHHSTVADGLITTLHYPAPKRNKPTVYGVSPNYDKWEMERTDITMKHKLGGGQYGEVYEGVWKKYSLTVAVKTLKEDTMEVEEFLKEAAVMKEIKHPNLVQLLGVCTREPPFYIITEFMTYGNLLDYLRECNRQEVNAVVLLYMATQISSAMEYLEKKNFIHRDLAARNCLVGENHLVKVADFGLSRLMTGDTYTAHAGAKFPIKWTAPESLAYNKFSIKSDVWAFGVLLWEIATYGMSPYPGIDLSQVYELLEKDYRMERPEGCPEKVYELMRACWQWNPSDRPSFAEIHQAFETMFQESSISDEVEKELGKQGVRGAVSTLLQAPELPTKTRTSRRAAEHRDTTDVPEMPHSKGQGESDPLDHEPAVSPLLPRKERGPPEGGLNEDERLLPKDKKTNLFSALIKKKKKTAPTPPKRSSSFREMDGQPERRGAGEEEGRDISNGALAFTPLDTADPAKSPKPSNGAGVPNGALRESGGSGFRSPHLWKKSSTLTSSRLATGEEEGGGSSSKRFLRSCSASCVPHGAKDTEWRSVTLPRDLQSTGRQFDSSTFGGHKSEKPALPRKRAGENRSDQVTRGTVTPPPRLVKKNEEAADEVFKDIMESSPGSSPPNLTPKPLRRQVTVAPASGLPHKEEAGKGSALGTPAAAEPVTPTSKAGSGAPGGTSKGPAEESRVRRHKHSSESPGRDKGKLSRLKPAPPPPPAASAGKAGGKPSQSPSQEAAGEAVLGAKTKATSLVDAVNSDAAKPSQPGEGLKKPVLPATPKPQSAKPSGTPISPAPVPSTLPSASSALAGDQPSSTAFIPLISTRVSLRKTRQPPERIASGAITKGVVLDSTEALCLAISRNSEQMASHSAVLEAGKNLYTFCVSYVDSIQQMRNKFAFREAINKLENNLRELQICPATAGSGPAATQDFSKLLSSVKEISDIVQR
Summary of the method: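 ABL1-N-HiBiT protein (10 nM final) with 50 uM ATP incubated with compounds for 30 min at RT, protected from light. Nano-Glo HiBiT reagent then added for 10 min; luminescence read on CCD imager, with DMSO neutral and imatinib positive controls.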

SMILES	Potency	signal gain, positive = increase
COc1cc(N2CCC(N3CCN(C)CC3)CC2)ccc1Nc1ncc(Cl)c(Nc2ccccc2P(C)(C)=O)n1	3150 nM (active)	
Cc1[nH]c2ccccc2c1C1=C(NCCc2ccc(F)cc2)C(=O)N(C)C1=O		-13.3% (inactive)
CCN1CCN(Cc2ccc(NC(=O)c3ccc(C)c(NC(=O)c4cncc(-c5cccs5)c4)c3)cc2C(F)(F)F)CC1		6.84% (inactive)
C[C@@H]1CN(CC(=O)Nc2ccc3c(c2)Cc2cccc(-c4cc(=O)cc(N5CCOCC5)o4)c2S3)C[C@H](C)O1		-5.71% (inactive)
CCOc1ccn(-c2ccc(F)cc2)c(=O)c1C(=O)Nc1ccc(Oc2ccnc(N)c2Cl)c(F)c1	15400 nM (active)	
COc1cc2ncnc(Oc3cccc(NC(=O)Nc4cc(C(C)(C)C(F)(F)F)on4)c3)c2cc1OC	1410 nM (active)	
COC(=O)Nc1ccc(-c2nc(N3CCOCC3)c3cnn(C4CCN(C(=O)OC)CC4)c3n2)cc1		-36.6% (inactive)
COc1cc2ncnc(-n3nc(-c4ccccn4)nc3N)c2cc1OC	891 nM (active)	
C=CC(=O)Nc1cccc(Oc2nc(Nc3ccc(N4CCN(C)CC4)cc3OC)ncc2Cl)c1		0.255% (inactive)
Cc1cc(C)c(/C=C2\C(=O)Nc3ccccc32)[nH]1		-14.8% (inactive)
FC(F)(F)c1ccc(/C=C/c2nc(COc3ccc(CCCCn4ccnn4)cc3)co2)cc1		1.31% (inactive)
Nc1nc(NCCNc2ncc(-n3ccnc3)c(-c3ccc(Cl)cc3Cl)n2)ccc1[N+](=O)[O-]		-26.8% (inactive)
Cn1cc(-c2cc3c(N4CCN(c5ncc([C@@](C)(N)c6ccc(F)cc6)cn5)CC4)ncnn3c2)cn1	10300 nM (active)	
CCN1C(=O)CNc2ncc(-c3ccc(-c4ncn[nH]4)nc3C)nc21		3.79% (inactive)
CC[C@@](C)(Nc1ccnc(-c2c[nH]c3ncccc23)n1)C(=O)NCC(F)(F)F	11200 nM (active)	
CN1CCN(CCCNc2ncc(Cl)c(-c3cc4c(C(=O)NC5CC5)cccc4s3)n2)CC1		1.32% (inactive)
CCn1c(=O)c(-c2ccc(Cl)cc2Cl)cc2cnc(Nc3ccc(N4CCNCC4)c(F)c3)nc21		10.2% (inactive)
C=CC(=O)N1CCC[C@@H](n2nc(-c3cccc(C(=O)Nc4ccc(C(C)C)c(C)c4)c3)c3c(N)ncnc32)C1		9.15% (inactive)
O=C1CCC(N2C(=O)c3ccccc3C2=O)C(=O)N1 (stereo not drawn)		-4.35% (inactive)
COc1ccccc1-c1c[nH]c2ncc(-c3cncc(C(=O)N(C)C)c3)cc12	19.9 nM (active)	
O=c1c(O)c(-c2ccc(O)c(O)c2)oc2cc(O)cc(O)c12		6.27% (inactive)
Cc1ccc(-n2nc(C(C)(C)C)cc2NC(=O)NCc2cc(F)ccc2Oc2ccc3c(cnn3CCO)c2)cc1	375 nM (active)	
COc1ccc(S(=O)(=O)N(C(C)=O)c2ccccc2/C=C/c2cc[n+]([O-])cc2)cc1		-0.277% (inactive)
